Assay outcomes deposited in PubChem by Broad Institute.
An excerpt weighted towards active compounds, which were near 2.5% of everything screened.
MITF inh = inhibitors of MITF, primary screen, MITF inhibitor project, cell-based, luminescence; 37,000 compounds, 0.28% hits; AID 2240, 2010; inhibition, % (test concentration not listed); TRPM1 promoter luciferase, 24 h; in the data active means inhibition above about 85%; inconclusive means no clear call, values can overlap the other calls; inactive means below about 68%;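 further: human melanocyte line stably carrying TRPM1 promoter luciferase reporter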
YB-1 expression = inhibitors of YB-1 gene expression, primary screen, cell-based, fluorescence; U2OS, qRT-PCR YB-1 vs CDIP delta delta Cp, 16 h; hits give high values; zero = DMSO, each unit about twofold; delta delta Cp (YB-1 minus CDIP) (concentration not given with the values); 30,000 compounds, 0.37% hits; AID 434959, 2010;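 active means delta delta Cp rounded down to an integer at or above 3, about 3 SD of DMSO wells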;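 further: higher means less YB-1 transcript or more CDIP transcript relative to DMSO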
U2OS ROS induce = ROS inducers in U2OS cancer cells, primary screen, cell-based, H2DCF-DA fluorescence; U2OS ROS induction; ROS induction (% of piperlongumine), % at 10 µM; 46,000 compounds, 2% hits; AID 624156, 2012; in the data active means ROS induction above about 79%, passing the limit was not always enough; inconclusive means no clear call, values can overlap the other calls;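 further: 0% = DMSO vehicle median and 100% = reference compound median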
BJeLR viab HTS = BJeLR cell viability loss, primary screen, luminescence, CellTiterGlo ATP. AID 2275, 2010. BJeLR fibroblasts viability, 48 h; HRASV12, hTERT and SV40 LT/ST transformed. viability loss activity score, % (test concentration not listed). 30,000 compounds, 0.64% hits; in the data active means viability loss activity score above about 50%; inconclusive means no clear call, values can overlap the other calls; inactive means below about 35%;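 further: higher score means fewer live cells and less ATP luminescence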
* hit, by the source's call; ? = inconclusive; / = no result given.

SMILES | MITF inh | YB-1 expression | U2OS ROS induce | BJeLR viab HTS
O=C(c1noc2c1COc1ccccc1-2)N1CCC2(CC1)OCCO2 | / | / | -6 | 42
CC(=O)O[C@H]1CC[C@]2(C=O)[C@H]3CC[C@]4(C)[C@@H](C5=CC(=O)OC5)CC[C@]4(O)[C@@H]3CC[C@]2(O)C1 | 45 | -0.066 | ? | 111*
C[C@]12CC[C@H](O)C[C@H]1CC[C@@H]1[C@@H]2C[C@@H](O)[C@]2(C)[C@@H](C3=CC(=O)OC3)CC[C@]12O | 18 | 0.31 | -6 | 83*
CCC(C)[C@H]1C(=O)O[C@H](C(C)C)C(=O)N(C)[C@@H](C(C)CC)C(=O)O[C@H](C(C)C)C(=O)N(C)[C@@H](C(C)CC)C(=O)O[C@H](C(C)C)C(=O)N1C (stereo not given in full) | 96* | -0.1 | -26 | 91*
CCN(CC)c1nc2ccccc2c(=O)n1-c1ccccc1 | / | / | 6 | -4
CC(C)n1[nH]c(=O)c2c1NC(=O)CSC2c1ccc(Br)cc1 (stereo not given) | / | / | 13 | -10
O=C(Cn1cc(C(=O)c2ccccc2)c2ccccc21)NCC1CCCO1 (stereo not given) | -6 | / | 16 | /
CC1C/C=C/C2C3OC3(C)C(C)C3C(Cc4ccccc4)NC(=O)C23OC(=O)O/C=C/C(C)(O)C1=O (stereo not given) | 41 | 0.082 | -5 | 3
COc1cc(C2c3cc4c(cc3CC3COC(=O)C32)OCO4)cc(OC)c1OC (stereo not given) | 48 | -0.8 | 14 | 64*
C[C@H]1CN([C@@H](C)CO)C(=O)CCCn2cc(nn2)CO[C@@H]1CN(C)C(=O)Oc1ccc2ccccc2c1 | / | -0.25 | 134* | /
C/C=C(\C)[C@H](O)[C@H](C)/C=C(C)/C=C/C/C(C)=C/Cc1[nH]c(OC)c(OC)c(=O)c1C | 96* | -0.53 | 17 | 26
COc1cc2c(cc1O)CCNC2C (stereo not given) | -14 | -0.1 | 16 | -4
C[C@H]1CC[C@@H]2[C@@H](C)[C@H]3[C@H](C[C@H]4[C@@H]5CC=C6CC(O[C@@H]7O[C@H](CO)[C@@H](O)[C@H](O[C@@H]8O[C@H](CO)[C@@H](O)[C@H](O)[C@H]8O)[C@@H]7O[C@@H]7O[C@@H](C)[C@H](O)[C@@H](O)[C@H]7O)CC[C@]6(C)[C@H]5CC[C@]34C)N2C1 (stereo not given in full) | 52 | -0.8 | -26 | 81*
CC(C)[C@]12O[C@H]1[C@@H]1O[C@]13[C@]1(O[C@H]1C[C@H]1C4=C(CC[C@@]13C)C(=O)OC4)[C@@H]2O | 74 | -1.9 | 2 | 90*
C[C@@H]1O[C@@H](O[C@H]2C[C@@H](O)[C@]3(CO)C4C(CC[C@]3(O)C2)[C@@]2(O)CC[C@H](C3=CC(=O)OC3)[C@@]2(C)C[C@H]4O)[C@H](O)[C@H](O)[C@H]1O (stereo not given in full) | 7 | -0.021 | -2 | 119*
COC1CC(O[C@H]2CC[C@@]3(C)C(CCC4C3CC[C@]3(C)C(C5=CC(=O)OC5)CCC43O)C2)OC(C)C1OC1OC(COC2OC(CO)C(O)C(O)C2O)C(O)C(O)C1O (stereo not given in full) | 9 | 0.45 | -7 | 94*
CN(C)C(=O)Oc1cccc(N)c1 | / | / | -2 | 0
CCOC(=O)c1cc(C(C)(C)C)nc(OC(=O)N(C)C)c1C#N | 0 | 0.11 | 14 | 0
c1cncc(C2N=C(c3cnccn3)NN2)c1 (stereo not given) | -44 | / | 16 | -4
COC1CC(OC2CCC3(C)C(CCC4(O)C3CC(OC(=O)c3ccccc3)C3(C)C(O)(C(C)=O)CCC43O)C2)OC(C)C1OC1CC(OC)C(OC2OC(C)C(O)C(OC)C2O)C(C)O1 (stereo not given) | -7 | -0.082 | 0 | -7
CC1OC(O[C@H]2C[C@@H](O)[C@]3(CO)[C@H]4[C@H](O)C[C@]5(C)[C@@H](C6=CC(=O)OC6)CC[C@]5(O)[C@@H]4CC[C@]3(O)C2)C(O)C(O)C1O (stereo not given in full) | 6 | 0.48 | 2 | 100*
C[C@H]1O[C@@H](O[C@H]2[C@@H](O)C[C@H](O[C@H]3[C@@H](O)C[C@H](O[C@H]4CC[C@]5(C)C6CC[C@]7(C)[C@@H](C8=CC(=O)OC8)CC[C@]7(O)C6CC[C@@H]5C4)O[C@@H]3C)O[C@@H]2C)C[C@H](O)[C@@H]1O (stereo not given in full) | 17 | -0.24 | 11 | 113*
c1ccc2c(CNCCc3c[nH]c4ccccc34)cccc2c1 | -6 | -0.29 | 9 | 9
C=CC/C=C\C/C=C\CCCCCCCc1cc(O)cc(O)c1 | 6 | -0.34 | -2 | /
CCNCC(O)c1cccc(OC(=O)c2ccccc2C)c1 (stereo not given) | / | / | -17 | -7
SMILES | MITF inh | YB-1 expression | U2OS ROS induce | BJeLR viab HTS
Fc1ccc(Sc2c(F)c(F)nc(N3CCNCC3)c2F)cc1 | / | / | -11 | 0
C[C@H]1O[C@@H](O[C@H]2C[C@@H](O)[C@]3(CO)C4C(CC[C@]3(O)C2)[C@@]2(O)CC[C@H](C3=CC(=O)OC3)[C@@]2(C)C[C@H]4O)[C@@H](O)[C@@H](O)[C@H]1O (stereo not given in full) | 31 | -0.13 | 7 | 117*
C[C@H]1O[C@@H](O[C@H]2CC[C@]3(CO)C4CC[C@]5(C)[C@@H](C6=CC(=O)OC6)CC[C@]5(O)C4CC[C@H]3C2)[C@H](O)[C@H](O)[C@@H]1O (stereo not given in full) | / | 0.42 | -4 | /
CO/C1=C/C(C)=C/[C@@H](C)[C@@H](O)[C@@H](C)C/C(C)=C/C=C\[C@H](OC)[C@@H]([C@@H](C)[C@@H](O)[C@H](C)[C@@]2(O)C[C@@H](O)[C@H](C)[C@@H](C(C)C)O2)OC1=O | -61 | 0.01 | 0 | 52*
CC(C)C[C@H]1C(=O)N2CCC[C@H]2[C@]2(O)O[C@](NC(=O)[C@@H]3C=C4c5cccc6[nH]cc(c56)C[C@H]4N(C)C3)(C(C)C)C(=O)N12 | -1 | 0.36 | 120* | -8
COc1ccc2c(c[n+](C)c3c4cc5c(cc4ccc23)OCO5)c1OC | 72 | 0.029 | 43 | 79*
COc1ccc2c(c1OC)CN1CCc3cc4c(cc3C1C2)OCO4 (stereo not given) | 3 | -0.29 | -10 | 3
C[C@@H](CO)NC(=O)C1C=C2c3cccc4[nH]cc(c34)C[C@H]2N(C)C1 (stereo not given in full) | -21 | -0.27 | -9 | 3
CCOC(=S)SCc1nc2ccccc2c(=O)n1-c1ccccc1 | / | / | 38 | -10
CC12CC[C@H]3C(CCC4(O)CC(O)CCC34O)C1(O)CCC2C1=CC(=O)OC1 (stereo not given in full) | -14 | -0.15 | -5 | 3
Cc1ccnc(NC(c2ccccc2[N+](=O)[O-])c2ccc3ccc(C)nc3c2O)c1 (stereo not given) | 57 | / | -8 | /
CC(=O)OC1CCC2(C)C(CC[C@@H]3[C@@H]2CCC2(C)C(C4=CC(=O)OC4)CCC32O)C1 (stereo not given in full) | 11 | 0.66 | 43 | 89*
CC(=O)NC1C(OC2OC(CC(O)C3OC(n4ccc(=O)[nH]c4=O)C(O)C3O)C(O)C(O)C2NC(=O)/C=C/CCCCCCCCCC(C)C)OC(CO)C(O)C1O (stereo not given) | 60 | -0.4 | -13 | 10
